The record followed here is publication PMC7862700, “An all-to-all approach to the identification of sequence-specific readers for epigenetic DNA modifications on cytosine”.

Common to all, as to assay: DAPPL (digital affinity profiling via proximity ligation, sequencing); 10 mM Tris-HCl pH 7.5, 50 mM NaCl, 1 mM DTT, 4% glycerol, room temperature, 30 min; GST-TFs on glutathione beads, 16-mer random dsDNA library, 0.1% formaldehyde crosslink after washing; high values mean tight binding
One assay addresses T1, FLI1 (Homo sapiens, UniProt Q01543 1-452).
T1 sequence: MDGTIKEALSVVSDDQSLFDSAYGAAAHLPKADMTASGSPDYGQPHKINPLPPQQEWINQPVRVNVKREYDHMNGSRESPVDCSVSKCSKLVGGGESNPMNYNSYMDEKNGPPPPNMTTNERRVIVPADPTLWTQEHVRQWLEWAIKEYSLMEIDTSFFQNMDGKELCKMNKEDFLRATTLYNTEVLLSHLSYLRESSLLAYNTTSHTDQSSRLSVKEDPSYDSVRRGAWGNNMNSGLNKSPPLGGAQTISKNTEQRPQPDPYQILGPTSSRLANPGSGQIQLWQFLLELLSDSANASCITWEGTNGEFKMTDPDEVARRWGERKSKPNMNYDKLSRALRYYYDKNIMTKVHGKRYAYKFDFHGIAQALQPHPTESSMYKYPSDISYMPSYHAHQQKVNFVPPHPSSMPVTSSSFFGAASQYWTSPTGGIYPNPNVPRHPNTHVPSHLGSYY
To be noted: protein: recombinant; tags: N-terminal GST; dsDNA, one strand shown. The method in brief: (§1)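 Pools were built from human transcription factors expressed in yeast as GST fusions, captured on glutathione beads and DNA-barcoded, along with a tag-only sample. Incubation with 200 nmole of a 16-mer random double-stranded DNA library lasted 30 min at room temperature in Tris/NaCl/DTT/glycerol buffer, and was followed by washing, 0.1% formaldehyde crosslinking, proximity ligation, PCR amplification and Illumina NextSeq500 sequencing. Binding signal is the quotient of each hexamer's read frequency for a factor and its frequency for the tag-only sample.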

A further assay concerns the target T2, ELK1 (Homo sapiens, UniProt P19419 1-428).
T2 sequence: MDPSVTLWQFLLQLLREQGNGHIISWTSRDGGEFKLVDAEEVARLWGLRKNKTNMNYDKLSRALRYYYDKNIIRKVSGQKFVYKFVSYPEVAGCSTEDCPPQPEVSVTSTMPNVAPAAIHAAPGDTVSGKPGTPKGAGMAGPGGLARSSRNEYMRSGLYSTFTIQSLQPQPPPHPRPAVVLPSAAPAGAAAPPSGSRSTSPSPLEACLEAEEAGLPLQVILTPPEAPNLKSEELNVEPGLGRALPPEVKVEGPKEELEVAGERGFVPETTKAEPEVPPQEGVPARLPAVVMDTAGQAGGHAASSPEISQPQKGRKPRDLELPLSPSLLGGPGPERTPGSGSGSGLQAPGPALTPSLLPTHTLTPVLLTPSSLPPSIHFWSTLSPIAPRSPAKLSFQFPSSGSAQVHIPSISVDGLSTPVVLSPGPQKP
Particulars: protein: recombinant; tags: N-terminal GST; dsDNA, one strand shown. The method in brief:
as §1

In another assay the target is T3, GABPA (Homo sapiens, UniProt Q06546 1-454).
T3 sequence: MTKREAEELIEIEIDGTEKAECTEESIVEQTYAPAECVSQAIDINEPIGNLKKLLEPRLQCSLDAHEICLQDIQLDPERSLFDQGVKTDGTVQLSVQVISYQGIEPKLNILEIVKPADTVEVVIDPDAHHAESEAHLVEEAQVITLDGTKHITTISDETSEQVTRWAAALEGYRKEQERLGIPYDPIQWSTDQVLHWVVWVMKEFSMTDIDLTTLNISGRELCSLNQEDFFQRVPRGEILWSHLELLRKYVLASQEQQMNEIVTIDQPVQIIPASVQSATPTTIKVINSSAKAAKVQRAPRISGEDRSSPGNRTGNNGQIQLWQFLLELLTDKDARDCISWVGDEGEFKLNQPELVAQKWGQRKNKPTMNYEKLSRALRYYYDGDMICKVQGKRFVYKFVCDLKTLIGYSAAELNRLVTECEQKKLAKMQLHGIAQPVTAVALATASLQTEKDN
To be noted: protein: recombinant; tags: N-terminal GST; dsDNA, one strand shown. The method in brief: as §1

The next assay concerns the target T4, ERG (Homo sapiens, UniProt P11308 1-479).
T4 sequence: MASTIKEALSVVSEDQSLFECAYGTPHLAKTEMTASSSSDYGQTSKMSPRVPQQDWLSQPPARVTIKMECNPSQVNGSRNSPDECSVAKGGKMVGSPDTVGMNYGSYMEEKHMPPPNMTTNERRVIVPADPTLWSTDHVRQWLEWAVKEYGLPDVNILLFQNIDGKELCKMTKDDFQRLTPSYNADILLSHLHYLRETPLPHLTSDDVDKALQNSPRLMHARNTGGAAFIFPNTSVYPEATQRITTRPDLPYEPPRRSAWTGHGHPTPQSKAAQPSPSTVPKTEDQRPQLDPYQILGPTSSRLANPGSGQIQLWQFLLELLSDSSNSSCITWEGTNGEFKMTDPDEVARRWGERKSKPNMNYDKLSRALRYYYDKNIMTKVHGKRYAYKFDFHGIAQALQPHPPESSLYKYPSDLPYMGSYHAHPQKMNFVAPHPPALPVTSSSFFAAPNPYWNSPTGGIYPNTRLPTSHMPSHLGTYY
Particulars: protein: recombinant; tags: N-terminal GST; dsDNA, one strand shown. The method in brief:
as §1

A further assay deals with ELF1 (Homo sapiens, UniProt P32519 1-619). Particulars: protein: recombinant; tags: N-terminal GST; dsDNA, one strand shown. The method in brief: as §1
The target in the next assay is T5, EHF (Homo sapiens, UniProt Q9NZC4 1-300).
T5 sequence: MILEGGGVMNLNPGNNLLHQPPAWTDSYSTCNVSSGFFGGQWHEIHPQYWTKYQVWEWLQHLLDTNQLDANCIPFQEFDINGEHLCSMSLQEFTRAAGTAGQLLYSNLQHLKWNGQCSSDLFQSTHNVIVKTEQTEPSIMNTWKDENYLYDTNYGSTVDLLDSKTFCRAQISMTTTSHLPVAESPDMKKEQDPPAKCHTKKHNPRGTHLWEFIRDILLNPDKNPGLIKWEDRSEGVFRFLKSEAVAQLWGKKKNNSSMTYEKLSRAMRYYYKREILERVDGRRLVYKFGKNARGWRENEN
To be noted: protein: recombinant; tags: N-terminal GST; dsDNA, one strand shown. The method in brief: as §1

In another assay the target is SPI1 (Homo sapiens, UniProt P17947 1-270). Particulars: protein: recombinant; tags: N-terminal GST; dsDNA, one strand shown. The method in brief: as §1
A further assay deals with SPIB (Homo sapiens, UniProt Q01892 1-262). To be noted: protein: recombinant; tags: N-terminal GST; dsDNA, one strand shown. The method in brief: as §1
Another assay has as its target T6, ELK3 (Homo sapiens, UniProt P41970 1-407).
T6 sequence: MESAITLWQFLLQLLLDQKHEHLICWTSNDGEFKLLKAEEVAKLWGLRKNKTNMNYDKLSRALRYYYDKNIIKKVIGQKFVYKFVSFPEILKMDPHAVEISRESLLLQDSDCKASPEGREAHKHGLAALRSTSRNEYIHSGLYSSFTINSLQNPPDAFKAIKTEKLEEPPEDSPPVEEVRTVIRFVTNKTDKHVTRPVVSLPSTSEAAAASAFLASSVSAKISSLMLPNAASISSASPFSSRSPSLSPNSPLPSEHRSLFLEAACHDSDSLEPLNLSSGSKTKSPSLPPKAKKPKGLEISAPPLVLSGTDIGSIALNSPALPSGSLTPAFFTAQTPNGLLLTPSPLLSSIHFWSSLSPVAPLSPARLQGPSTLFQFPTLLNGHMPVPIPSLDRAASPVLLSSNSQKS
To be noted: protein: recombinant; tags: N-terminal GST; dsDNA, one strand shown. The method in brief:
as §1

The target in another assay is T7, FEV (Homo sapiens, UniProt Q99581 1-238).
T7 sequence: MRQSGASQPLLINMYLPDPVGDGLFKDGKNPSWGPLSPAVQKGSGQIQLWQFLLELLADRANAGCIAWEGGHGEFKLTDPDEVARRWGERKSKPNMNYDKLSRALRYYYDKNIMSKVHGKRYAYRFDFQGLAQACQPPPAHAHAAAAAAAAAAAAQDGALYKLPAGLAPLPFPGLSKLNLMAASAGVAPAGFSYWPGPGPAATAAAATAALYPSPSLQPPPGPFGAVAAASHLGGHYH
Particulars: protein: recombinant; tags: N-terminal GST; dsDNA, one strand shown. The method in brief:
as §1

For the next assay, the target named is ETV5 (Homo sapiens, UniProt P41161 1-510). Particulars: protein: recombinant; tags: N-terminal GST; dsDNA, one strand shown. The method in brief: as §1
The next assay has as its target HSF1 (Homo sapiens, UniProt Q00613 1-529). To be noted: protein: recombinant; tags: N-terminal GST; chain copies: 3; dsDNA, one strand shown. The method in brief: as §1
The target of a further assay is T8, SPIC (Homo sapiens, UniProt Q8N5J4 1-248).
T8 sequence: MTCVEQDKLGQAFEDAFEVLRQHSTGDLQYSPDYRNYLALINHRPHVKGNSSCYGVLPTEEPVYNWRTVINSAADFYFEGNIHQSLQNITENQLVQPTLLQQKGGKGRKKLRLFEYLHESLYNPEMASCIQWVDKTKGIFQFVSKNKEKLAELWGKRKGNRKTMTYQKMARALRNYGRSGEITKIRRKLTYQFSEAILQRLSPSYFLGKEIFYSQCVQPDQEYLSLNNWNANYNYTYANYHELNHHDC
Particulars: protein: recombinant; tags: N-terminal GST; dsDNA, one strand shown. The method in brief: as §1

Another assay has as its target ELF4 (Homo sapiens, UniProt Q99607 1-663). To be noted: protein: recombinant; tags: N-terminal GST; dsDNA, one strand shown. The method in brief: as §1
The target in another assay is T9, ELK4 (Homo sapiens, UniProt P28324-2 1-405).
T9 sequence: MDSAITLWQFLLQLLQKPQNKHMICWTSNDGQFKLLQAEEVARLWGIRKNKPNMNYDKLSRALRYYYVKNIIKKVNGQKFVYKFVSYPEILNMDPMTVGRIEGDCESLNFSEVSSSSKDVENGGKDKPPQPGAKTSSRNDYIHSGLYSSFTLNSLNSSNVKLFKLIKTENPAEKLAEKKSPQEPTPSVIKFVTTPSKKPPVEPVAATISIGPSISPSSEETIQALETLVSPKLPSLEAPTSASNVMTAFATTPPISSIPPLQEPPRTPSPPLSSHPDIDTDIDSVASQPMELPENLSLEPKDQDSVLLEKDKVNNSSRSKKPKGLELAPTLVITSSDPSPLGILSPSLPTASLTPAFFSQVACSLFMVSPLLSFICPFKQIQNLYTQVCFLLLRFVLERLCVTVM
Particulars: protein: recombinant; tags: N-terminal GST; dsDNA, one strand shown. The method in brief:
as §1

Another assay deals with T10, ETV2 (Homo sapiens, UniProt O00321 1-342).
T10 sequence: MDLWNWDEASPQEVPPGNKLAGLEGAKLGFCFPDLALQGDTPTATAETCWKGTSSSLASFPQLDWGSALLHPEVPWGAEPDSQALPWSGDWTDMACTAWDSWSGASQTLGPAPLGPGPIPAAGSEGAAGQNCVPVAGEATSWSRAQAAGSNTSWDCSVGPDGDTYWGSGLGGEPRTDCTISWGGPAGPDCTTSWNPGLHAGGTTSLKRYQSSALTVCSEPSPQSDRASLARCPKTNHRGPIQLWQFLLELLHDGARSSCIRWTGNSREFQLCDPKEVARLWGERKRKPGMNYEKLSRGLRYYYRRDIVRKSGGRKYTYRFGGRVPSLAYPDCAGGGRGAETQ
Particulars: protein: recombinant; tags: N-terminal GST; dsDNA, one strand shown. The method in brief: as §1

Another assay concerns the target T11, ELF3 (Homo sapiens, UniProt P78545 1-371).
T11 sequence: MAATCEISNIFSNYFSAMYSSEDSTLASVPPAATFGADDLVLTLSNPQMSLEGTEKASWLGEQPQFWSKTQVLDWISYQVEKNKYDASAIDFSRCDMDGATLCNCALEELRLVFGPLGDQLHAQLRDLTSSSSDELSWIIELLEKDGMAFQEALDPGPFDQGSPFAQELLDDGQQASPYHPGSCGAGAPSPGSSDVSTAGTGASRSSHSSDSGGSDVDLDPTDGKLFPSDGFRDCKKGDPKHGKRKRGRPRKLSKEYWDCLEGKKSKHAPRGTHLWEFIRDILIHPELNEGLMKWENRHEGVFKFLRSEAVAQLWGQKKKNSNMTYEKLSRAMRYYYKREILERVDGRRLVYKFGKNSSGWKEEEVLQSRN
Particulars: protein: recombinant; tags: N-terminal GST; dsDNA, one strand shown. The method in brief: as §1

The target of a further assay is CRX (Homo sapiens, UniProt O43186 1-299). To be noted: protein: recombinant; tags: N-terminal GST; dsDNA, one strand shown. The method in brief:
as §1

The next assay concerns the target ETV1 (Homo sapiens, UniProt P50549 1-477). Particulars: protein: recombinant; tags: N-terminal GST; dsDNA, one strand shown. The method in brief: as §1

Sequence of HSF1 (Q00613 whole entry): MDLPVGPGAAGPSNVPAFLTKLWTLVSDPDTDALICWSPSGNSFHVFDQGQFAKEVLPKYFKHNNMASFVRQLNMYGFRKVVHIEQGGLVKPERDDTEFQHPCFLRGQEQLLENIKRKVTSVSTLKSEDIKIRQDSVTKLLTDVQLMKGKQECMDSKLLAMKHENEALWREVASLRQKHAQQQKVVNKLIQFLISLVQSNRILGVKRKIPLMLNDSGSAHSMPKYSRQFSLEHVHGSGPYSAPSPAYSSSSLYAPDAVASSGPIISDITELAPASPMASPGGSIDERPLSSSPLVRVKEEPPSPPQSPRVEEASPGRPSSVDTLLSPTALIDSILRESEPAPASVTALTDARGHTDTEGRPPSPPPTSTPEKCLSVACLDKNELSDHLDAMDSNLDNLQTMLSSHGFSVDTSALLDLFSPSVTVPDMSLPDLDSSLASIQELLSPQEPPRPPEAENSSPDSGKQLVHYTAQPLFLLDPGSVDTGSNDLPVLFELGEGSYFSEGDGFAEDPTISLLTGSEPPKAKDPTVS
Sequence of CRX (O43186 whole entry): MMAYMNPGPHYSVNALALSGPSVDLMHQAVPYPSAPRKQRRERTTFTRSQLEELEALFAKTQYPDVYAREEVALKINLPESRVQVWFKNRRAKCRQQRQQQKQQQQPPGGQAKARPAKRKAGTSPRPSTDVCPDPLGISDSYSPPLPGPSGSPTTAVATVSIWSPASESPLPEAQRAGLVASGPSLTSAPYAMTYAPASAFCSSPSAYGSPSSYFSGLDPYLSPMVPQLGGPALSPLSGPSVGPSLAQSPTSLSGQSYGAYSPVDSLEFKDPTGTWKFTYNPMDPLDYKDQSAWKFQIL
Sequence of ELF4 (Q99607 whole entry): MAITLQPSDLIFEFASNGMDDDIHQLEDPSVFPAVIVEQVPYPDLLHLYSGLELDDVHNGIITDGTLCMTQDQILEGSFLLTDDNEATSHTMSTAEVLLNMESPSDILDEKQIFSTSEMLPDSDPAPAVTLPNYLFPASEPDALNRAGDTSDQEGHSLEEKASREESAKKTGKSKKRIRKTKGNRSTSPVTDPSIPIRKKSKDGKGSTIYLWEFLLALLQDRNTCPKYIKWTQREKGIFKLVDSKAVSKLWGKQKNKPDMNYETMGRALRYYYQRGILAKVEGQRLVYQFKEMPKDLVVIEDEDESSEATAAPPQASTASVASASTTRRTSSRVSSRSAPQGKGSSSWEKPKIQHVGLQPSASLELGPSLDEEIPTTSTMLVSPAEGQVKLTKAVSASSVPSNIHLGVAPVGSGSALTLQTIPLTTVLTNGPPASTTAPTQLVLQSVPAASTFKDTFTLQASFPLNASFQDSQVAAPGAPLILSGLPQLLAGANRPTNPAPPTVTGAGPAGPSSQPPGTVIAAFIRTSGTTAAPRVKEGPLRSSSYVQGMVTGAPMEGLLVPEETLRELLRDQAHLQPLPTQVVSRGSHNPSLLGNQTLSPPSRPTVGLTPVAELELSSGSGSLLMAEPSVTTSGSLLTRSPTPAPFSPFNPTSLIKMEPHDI
Sequence of SPIB (Q01892 whole entry): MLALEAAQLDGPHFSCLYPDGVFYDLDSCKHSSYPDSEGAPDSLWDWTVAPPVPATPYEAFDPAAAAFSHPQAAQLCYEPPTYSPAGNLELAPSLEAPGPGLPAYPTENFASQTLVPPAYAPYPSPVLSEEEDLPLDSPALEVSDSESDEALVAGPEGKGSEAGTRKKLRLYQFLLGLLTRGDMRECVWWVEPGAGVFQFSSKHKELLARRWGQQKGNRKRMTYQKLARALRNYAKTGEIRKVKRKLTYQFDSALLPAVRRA
Sequence of ETV1 (P50549 whole entry): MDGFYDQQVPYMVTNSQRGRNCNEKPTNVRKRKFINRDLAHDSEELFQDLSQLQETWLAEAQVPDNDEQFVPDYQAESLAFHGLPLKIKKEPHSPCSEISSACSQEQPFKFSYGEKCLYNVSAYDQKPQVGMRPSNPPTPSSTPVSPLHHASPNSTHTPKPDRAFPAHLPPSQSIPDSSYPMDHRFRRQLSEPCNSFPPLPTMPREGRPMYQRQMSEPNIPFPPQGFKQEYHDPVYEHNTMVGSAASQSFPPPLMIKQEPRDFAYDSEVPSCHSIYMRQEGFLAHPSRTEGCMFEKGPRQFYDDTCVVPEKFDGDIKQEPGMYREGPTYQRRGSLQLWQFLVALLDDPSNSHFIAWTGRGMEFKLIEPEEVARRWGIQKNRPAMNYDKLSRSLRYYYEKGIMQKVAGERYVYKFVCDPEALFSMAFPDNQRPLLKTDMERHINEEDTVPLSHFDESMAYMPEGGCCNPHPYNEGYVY
Sequence of ELF1 (P32519 whole entry): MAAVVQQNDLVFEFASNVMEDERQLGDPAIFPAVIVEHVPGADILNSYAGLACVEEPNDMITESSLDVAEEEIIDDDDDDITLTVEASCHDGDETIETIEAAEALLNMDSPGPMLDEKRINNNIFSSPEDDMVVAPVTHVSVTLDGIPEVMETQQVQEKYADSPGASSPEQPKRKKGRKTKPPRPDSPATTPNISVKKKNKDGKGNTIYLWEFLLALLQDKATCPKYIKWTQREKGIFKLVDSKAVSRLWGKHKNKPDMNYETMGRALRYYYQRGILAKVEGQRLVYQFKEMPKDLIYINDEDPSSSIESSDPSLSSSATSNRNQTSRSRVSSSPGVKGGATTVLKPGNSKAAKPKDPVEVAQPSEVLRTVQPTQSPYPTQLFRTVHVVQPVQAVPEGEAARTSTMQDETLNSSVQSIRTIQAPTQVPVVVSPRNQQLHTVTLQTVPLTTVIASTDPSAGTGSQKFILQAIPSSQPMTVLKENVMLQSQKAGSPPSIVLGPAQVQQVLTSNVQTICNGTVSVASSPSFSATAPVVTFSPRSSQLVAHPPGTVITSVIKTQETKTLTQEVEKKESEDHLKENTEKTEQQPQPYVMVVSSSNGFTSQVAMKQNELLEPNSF
Sequence of ETV5 (P41161 whole entry): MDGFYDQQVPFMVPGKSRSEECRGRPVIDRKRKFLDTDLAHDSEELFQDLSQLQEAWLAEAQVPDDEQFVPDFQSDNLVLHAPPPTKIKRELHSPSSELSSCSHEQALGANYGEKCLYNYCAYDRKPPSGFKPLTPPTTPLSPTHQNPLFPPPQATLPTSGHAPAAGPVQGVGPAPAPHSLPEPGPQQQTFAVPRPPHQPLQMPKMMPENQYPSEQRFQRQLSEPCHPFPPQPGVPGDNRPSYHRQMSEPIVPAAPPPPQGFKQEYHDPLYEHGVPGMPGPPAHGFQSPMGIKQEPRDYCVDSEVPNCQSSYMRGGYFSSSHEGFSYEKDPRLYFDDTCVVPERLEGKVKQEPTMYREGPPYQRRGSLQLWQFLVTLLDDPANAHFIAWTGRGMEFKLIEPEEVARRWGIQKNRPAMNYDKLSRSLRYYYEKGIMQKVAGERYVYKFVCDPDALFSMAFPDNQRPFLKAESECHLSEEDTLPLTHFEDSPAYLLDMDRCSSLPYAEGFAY

On to CCTGCG, for which the binding signal is 1.27 fold enrichment (6-mer frequency, TF over GST control) with FLI1; 1.34 fold enrichment (6-mer frequency, TF over GST control) in the assay with ELK1; 1.39 fold enrichment (6-mer frequency, TF over GST control) with GABPA; 1.27 fold enrichment (6-mer frequency, TF over GST control) in the assay with ERG; 1.38 fold enrichment (6-mer frequency, TF over GST control) in the assay with ELF1; 1.31 fold enrichment (6-mer frequency, TF over GST control) in the assay with EHF. Also, the binding signal is 1.23 fold enrichment (6-mer frequency, TF over GST control) with SPI1; 1.35 fold enrichment (6-mer frequency, TF over GST control) in the assay with SPIB; 1.22 fold enrichment (6-mer frequency, TF over GST control) with ELK3; 1.28 fold enrichment (6-mer frequency, TF over GST control) in the assay with FEV; 1.27 fold enrichment (6-mer frequency, TF over GST control) in the assay with ETV5; 1.1 fold enrichment (6-mer frequency, TF over GST control) in the assay with HSF1. Moreover, the binding signal with SPIC was 1.12 fold enrichment (6-mer frequency, TF over GST control); with ELF4, 1.32 fold enrichment (6-mer frequency, TF over GST control); with ELK4 it was 1.37 fold enrichment (6-mer frequency, TF over GST control); in the assay with ETV2, 1.41 fold enrichment (6-mer frequency, TF over GST control); with ELF3, 1.23 fold enrichment (6-mer frequency, TF over GST control); with CRX, 1.05 fold enrichment (6-mer frequency, TF over GST control). Also, the binding signal with ETV1 is 1.39 fold enrichment (6-mer frequency, TF over GST control).
